Assay in all cases: DAPPL (digital affinity profiling via proximity ligation, sequencing); 10 mM Tris-HCl pH 7.5, 50 mM NaCl, 1 mM DTT, 4% glycerol, room temperature, 30 min; GST-TFs on glutathione beads, 16-mer random dsDNA library, 0.1% formaldehyde crosslink after washing; high values mean tight binding
One experiment addresses T1, FLI1 (Homo sapiens, UniProt Q01543 1-452).
T1 sequence: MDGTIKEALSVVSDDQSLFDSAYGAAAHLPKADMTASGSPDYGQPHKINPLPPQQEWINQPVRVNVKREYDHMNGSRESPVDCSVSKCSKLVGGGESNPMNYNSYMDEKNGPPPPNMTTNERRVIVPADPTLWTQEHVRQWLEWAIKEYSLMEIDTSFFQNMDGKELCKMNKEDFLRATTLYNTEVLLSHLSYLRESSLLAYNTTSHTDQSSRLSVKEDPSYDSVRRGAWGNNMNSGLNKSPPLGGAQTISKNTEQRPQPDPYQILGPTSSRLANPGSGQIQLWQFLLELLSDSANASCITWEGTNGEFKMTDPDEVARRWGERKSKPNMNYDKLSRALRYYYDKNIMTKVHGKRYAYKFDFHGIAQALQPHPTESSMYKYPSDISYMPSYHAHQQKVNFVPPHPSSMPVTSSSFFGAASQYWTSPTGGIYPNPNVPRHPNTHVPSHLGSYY
To be noted: protein: recombinant; tags: N-terminal GST; dsDNA, one strand shown. An outline of the steps:
(§1)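 Pools were built from human transcription factors expressed in yeast as GST fusions, captured on glutathione beads and DNA-barcoded, along with a tag-only sample. Incubation with 200 nmole of a 16-mer random double-stranded DNA library lasted 30 min at room temperature in Tris/NaCl/DTT/glycerol buffer, and was followed by washing, 0.1% formaldehyde crosslinking, proximity ligation, PCR amplification and Illumina NextSeq500 sequencing. Binding signal is the quotient of each hexamer's read frequency for a factor and its frequency for the tag-only sample.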

In the next experiment the target is T2, ELK1 (Homo sapiens, UniProt P19419 1-428).
T2 sequence: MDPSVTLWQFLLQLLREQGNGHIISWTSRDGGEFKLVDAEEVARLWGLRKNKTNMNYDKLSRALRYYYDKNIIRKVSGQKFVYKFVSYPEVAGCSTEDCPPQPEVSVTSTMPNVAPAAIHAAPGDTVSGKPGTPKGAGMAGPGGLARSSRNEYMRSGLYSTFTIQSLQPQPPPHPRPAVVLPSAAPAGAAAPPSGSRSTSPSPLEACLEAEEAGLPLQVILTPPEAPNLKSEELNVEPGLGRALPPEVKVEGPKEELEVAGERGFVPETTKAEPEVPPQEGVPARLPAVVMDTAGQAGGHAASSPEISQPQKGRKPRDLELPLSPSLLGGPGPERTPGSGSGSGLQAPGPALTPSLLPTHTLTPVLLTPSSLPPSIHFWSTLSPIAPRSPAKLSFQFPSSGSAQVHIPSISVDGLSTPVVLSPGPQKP
To be noted: protein: recombinant; tags: N-terminal GST; dsDNA, one strand shown. An outline of the steps:
as §1

The target in a further experiment is T3, GABPA (Homo sapiens, UniProt Q06546 1-454).
T3 sequence: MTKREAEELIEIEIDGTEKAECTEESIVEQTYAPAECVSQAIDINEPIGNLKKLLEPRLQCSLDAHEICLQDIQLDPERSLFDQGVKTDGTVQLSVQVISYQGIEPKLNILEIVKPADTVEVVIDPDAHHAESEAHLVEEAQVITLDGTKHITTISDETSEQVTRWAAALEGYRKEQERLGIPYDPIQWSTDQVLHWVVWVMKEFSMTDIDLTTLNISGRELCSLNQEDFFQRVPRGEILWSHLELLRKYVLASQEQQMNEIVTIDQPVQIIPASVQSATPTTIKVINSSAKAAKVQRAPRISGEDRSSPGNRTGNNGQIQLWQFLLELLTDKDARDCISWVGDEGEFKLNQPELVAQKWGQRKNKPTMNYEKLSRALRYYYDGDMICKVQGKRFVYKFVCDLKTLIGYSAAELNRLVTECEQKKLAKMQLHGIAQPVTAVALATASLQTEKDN
To be noted: protein: recombinant; tags: N-terminal GST; dsDNA, one strand shown. The essentials:
as §1

In another experiment the target is T4, ERG (Homo sapiens, UniProt P11308 1-479).
T4 sequence: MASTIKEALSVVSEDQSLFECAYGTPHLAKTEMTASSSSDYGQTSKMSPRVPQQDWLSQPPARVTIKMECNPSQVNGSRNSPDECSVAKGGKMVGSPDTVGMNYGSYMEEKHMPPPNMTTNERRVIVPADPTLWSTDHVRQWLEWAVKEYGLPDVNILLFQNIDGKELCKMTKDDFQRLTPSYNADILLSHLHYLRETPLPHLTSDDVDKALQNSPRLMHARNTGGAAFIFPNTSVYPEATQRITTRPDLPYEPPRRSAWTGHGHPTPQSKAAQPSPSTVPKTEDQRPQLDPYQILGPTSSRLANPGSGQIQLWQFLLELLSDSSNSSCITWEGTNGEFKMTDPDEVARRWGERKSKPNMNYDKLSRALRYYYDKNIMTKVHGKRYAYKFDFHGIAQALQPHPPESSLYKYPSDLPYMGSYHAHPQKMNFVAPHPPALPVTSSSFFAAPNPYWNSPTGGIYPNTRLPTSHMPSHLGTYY
To be noted: protein: recombinant; tags: N-terminal GST; dsDNA, one strand shown. An outline of the steps:
as §1

The next experiment has as its target ELF1 (Homo sapiens, UniProt P32519 1-619). To be noted: protein: recombinant; tags: N-terminal GST; dsDNA, one strand shown. The essentials: as §1
The next experiment deals with T5, EHF (Homo sapiens, UniProt Q9NZC4 1-300).
T5 sequence: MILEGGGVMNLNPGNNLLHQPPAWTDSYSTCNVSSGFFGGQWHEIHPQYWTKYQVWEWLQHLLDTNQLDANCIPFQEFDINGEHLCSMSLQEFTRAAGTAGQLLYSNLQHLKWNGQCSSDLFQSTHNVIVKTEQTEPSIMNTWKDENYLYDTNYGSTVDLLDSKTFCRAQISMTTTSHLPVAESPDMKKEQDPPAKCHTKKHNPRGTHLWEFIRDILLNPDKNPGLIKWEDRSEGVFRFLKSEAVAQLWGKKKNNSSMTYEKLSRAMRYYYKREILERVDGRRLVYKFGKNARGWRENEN
As to conditions: protein: recombinant; tags: N-terminal GST; dsDNA, one strand shown. An outline of the steps: as §1

In a further experiment the target is SPI1 (Homo sapiens, UniProt P17947 1-270). As to conditions: protein: recombinant; tags: N-terminal GST; dsDNA, one strand shown. An outline of the steps: as §1
For the next experiment, the target named is SPIB (Homo sapiens, UniProt Q01892 1-262). To be noted: protein: recombinant; tags: N-terminal GST; dsDNA, one strand shown. The essentials: as §1
SPIB, sequence (Q01892 whole entry): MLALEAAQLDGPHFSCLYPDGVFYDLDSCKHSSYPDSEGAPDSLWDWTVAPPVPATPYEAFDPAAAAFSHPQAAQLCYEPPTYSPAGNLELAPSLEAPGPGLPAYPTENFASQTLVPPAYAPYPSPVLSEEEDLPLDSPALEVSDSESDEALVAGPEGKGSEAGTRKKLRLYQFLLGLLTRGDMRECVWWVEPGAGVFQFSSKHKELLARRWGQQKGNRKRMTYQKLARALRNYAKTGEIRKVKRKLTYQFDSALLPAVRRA
In the next experiment the target is T6, ELK3 (Homo sapiens, UniProt P41970 1-407).
T6 sequence: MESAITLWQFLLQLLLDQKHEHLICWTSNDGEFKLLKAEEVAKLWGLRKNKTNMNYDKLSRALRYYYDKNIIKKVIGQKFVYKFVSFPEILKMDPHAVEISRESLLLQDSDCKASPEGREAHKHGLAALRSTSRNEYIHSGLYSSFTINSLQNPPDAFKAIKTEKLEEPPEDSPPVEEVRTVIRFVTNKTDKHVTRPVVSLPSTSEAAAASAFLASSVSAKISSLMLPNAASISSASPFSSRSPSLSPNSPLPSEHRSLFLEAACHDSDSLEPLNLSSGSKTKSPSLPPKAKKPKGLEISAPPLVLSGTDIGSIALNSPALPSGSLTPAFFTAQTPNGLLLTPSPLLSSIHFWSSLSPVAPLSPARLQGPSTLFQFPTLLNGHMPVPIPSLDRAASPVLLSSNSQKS
As to conditions: protein: recombinant; tags: N-terminal GST; dsDNA, one strand shown. An outline of the steps:
as §1

The next experiment concerns the target T7, FEV (Homo sapiens, UniProt Q99581 1-238).
T7 sequence: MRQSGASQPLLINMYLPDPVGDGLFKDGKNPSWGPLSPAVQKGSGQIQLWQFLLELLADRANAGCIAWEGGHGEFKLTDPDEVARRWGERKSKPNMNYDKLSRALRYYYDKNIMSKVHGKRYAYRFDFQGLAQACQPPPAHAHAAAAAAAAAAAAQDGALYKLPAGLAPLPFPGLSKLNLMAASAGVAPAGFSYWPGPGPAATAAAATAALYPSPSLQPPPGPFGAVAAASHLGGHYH
As to conditions: protein: recombinant; tags: N-terminal GST; dsDNA, one strand shown. An outline of the steps:
as §1

A further experiment deals with ETV5 (Homo sapiens, UniProt P41161 1-510). To be noted: protein: recombinant; tags: N-terminal GST; dsDNA, one strand shown. An outline of the steps:
as §1

The target in another experiment is HSF1 (Homo sapiens, UniProt Q00613 1-529). As to conditions: protein: recombinant; tags: N-terminal GST; chain copies: 3; dsDNA, one strand shown. The essentials:
as §1

A further experiment concerns the target T8, SPIC (Homo sapiens, UniProt Q8N5J4 1-248).
T8 sequence: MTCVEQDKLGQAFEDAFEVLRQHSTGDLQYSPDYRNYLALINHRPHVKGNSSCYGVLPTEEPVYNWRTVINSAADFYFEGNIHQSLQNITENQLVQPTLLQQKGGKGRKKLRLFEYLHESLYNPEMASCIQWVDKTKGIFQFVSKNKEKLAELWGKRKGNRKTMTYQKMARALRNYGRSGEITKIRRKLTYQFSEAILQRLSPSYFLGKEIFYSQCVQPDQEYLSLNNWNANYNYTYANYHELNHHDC
To be noted: protein: recombinant; tags: N-terminal GST; dsDNA, one strand shown. The essentials:
as §1

Another experiment deals with ELF4 (Homo sapiens, UniProt Q99607 1-663). As to conditions: protein: recombinant; tags: N-terminal GST; dsDNA, one strand shown. The essentials:
as §1

For a further experiment, the target named is T9, ELK4 (Homo sapiens, UniProt P28324-2 1-405).
T9 sequence: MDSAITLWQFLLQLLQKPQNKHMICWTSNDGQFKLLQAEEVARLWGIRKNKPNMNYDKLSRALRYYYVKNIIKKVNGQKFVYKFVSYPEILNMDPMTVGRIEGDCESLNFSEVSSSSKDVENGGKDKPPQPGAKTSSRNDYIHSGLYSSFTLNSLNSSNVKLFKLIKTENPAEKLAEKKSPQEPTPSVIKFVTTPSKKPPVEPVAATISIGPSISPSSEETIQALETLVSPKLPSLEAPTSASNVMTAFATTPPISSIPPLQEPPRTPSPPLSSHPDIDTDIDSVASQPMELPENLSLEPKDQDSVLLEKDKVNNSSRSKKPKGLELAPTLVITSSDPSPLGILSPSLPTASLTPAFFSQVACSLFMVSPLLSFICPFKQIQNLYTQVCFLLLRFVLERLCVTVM
As to conditions: protein: recombinant; tags: N-terminal GST; dsDNA, one strand shown. The essentials:
as §1

A further experiment addresses T10, ETV2 (Homo sapiens, UniProt O00321 1-342).
T10 sequence: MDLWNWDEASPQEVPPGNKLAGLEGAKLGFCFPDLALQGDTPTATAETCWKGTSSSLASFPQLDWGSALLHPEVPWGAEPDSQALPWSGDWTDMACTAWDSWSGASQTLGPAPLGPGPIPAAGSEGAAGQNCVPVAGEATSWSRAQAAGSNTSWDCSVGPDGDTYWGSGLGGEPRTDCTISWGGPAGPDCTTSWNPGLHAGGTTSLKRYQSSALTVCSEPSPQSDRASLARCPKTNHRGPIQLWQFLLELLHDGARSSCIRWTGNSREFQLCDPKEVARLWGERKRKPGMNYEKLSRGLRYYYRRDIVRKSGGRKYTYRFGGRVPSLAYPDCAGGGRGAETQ
As to conditions: protein: recombinant; tags: N-terminal GST; dsDNA, one strand shown. An outline of the steps:
as §1

The target in another experiment is T11, ELF3 (Homo sapiens, UniProt P78545 1-371).
T11 sequence: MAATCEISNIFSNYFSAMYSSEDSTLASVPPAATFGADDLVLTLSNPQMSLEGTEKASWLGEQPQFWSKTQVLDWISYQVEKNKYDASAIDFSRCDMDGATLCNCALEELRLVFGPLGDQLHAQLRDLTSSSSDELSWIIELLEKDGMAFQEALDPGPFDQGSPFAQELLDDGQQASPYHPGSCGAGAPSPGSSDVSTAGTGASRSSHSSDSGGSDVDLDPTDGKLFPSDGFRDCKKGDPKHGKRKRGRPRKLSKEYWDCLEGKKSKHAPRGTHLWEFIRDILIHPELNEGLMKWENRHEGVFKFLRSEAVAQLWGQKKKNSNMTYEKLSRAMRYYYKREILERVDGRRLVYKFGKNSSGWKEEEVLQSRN
As to conditions: protein: recombinant; tags: N-terminal GST; dsDNA, one strand shown. The essentials: as §1

The next experiment concerns the target ETV1 (Homo sapiens, UniProt P50549 1-477). To be noted: protein: recombinant; tags: N-terminal GST; dsDNA, one strand shown. An outline of the steps: as §1

HSF1, sequence (Q00613 whole entry): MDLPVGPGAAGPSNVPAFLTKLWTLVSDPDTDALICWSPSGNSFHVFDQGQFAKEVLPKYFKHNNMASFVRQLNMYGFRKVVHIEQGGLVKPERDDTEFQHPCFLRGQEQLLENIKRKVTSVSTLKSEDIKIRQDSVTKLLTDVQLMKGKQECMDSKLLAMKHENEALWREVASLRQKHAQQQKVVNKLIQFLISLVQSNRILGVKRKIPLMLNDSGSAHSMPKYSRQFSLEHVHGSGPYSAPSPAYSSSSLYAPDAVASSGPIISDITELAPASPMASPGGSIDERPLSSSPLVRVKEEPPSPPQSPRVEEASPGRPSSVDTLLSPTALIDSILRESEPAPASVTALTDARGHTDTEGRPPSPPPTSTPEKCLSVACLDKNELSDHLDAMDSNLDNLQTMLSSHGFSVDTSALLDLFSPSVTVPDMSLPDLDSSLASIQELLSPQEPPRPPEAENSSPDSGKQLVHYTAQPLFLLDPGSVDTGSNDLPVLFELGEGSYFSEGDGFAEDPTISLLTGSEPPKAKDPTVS
ELF1, sequence (P32519 whole entry): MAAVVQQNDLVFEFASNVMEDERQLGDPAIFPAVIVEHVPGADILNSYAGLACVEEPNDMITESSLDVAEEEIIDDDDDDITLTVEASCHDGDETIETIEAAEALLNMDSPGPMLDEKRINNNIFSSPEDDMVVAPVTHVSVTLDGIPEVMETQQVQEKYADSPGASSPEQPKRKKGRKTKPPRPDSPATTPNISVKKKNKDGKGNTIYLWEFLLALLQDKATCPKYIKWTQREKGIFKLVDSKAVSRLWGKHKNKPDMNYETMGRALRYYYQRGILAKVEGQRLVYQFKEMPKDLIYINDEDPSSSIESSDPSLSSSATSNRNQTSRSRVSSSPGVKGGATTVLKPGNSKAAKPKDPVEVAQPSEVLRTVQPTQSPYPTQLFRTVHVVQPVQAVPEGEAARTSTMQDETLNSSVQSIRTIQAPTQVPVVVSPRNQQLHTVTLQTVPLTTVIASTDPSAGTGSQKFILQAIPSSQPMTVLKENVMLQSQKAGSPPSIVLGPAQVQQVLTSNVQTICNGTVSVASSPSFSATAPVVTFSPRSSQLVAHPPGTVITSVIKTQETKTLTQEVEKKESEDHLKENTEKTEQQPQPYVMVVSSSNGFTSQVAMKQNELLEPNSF
ELF4, sequence (Q99607 whole entry): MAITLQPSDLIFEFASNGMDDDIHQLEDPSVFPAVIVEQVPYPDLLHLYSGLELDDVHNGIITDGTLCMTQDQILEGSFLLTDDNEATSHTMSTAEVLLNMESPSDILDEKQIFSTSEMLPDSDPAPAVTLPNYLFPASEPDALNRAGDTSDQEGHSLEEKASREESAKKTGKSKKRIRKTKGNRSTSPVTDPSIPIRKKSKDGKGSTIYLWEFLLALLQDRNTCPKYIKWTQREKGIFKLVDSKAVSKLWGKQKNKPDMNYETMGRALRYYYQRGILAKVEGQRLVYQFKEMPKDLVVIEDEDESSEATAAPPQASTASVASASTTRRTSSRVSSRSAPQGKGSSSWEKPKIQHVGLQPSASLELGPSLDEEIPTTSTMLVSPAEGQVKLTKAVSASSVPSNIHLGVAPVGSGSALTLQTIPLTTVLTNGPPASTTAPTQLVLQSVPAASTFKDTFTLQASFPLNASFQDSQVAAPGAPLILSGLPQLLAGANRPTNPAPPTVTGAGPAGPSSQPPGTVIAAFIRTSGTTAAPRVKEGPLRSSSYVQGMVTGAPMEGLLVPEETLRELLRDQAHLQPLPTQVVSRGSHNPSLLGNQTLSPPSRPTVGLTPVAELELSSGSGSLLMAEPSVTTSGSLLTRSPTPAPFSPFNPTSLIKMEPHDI
ETV5, sequence (P41161 whole entry): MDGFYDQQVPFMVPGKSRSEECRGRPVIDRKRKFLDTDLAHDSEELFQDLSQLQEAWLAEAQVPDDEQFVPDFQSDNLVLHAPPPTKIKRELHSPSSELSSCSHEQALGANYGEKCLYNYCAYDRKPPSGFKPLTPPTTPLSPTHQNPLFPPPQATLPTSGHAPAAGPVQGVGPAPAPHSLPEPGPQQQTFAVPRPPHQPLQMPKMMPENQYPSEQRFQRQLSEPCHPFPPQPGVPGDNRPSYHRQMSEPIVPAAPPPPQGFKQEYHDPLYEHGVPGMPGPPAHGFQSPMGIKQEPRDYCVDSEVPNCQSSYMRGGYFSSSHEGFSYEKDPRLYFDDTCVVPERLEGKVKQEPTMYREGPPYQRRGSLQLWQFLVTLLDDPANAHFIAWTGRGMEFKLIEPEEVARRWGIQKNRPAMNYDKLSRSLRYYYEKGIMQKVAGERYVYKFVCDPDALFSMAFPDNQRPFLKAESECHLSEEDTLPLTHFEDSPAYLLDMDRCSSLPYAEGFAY
ETV1, sequence (P50549 whole entry): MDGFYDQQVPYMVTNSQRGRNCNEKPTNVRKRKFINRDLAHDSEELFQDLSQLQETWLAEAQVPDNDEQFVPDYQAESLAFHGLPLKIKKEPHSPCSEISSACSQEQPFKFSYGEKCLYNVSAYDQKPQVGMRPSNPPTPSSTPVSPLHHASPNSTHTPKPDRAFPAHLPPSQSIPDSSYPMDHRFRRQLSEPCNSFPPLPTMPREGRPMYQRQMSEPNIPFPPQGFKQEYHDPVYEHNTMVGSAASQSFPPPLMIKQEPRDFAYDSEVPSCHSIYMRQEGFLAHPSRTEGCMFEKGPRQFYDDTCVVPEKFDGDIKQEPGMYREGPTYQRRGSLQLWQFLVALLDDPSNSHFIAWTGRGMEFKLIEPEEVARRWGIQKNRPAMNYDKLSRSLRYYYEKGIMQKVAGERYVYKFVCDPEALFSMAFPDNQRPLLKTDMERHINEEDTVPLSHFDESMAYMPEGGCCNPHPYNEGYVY

Take CTGCCC: the binding signal with FLI1 is 1.31 fold enrichment (6-mer frequency, TF over GST control); in the experiment with ELK1 it was 1.29 fold enrichment (6-mer frequency, TF over GST control); in the experiment with GABPA, 1.29 fold enrichment (6-mer frequency, TF over GST control); with ERG, 1.36 fold enrichment (6-mer frequency, TF over GST control); in the experiment with ELF1 it was 1.32 fold enrichment (6-mer frequency, TF over GST control); with EHF, 1.46 fold enrichment (6-mer frequency, TF over GST control). Moreover, the binding signal was 1.27 fold enrichment (6-mer frequency, TF over GST control) with SPI1; 1.19 fold enrichment (6-mer frequency, TF over GST control) with SPIB; 1.1 fold enrichment (6-mer frequency, TF over GST control) with ELK3; 1.37 fold enrichment (6-mer frequency, TF over GST control) with FEV; 1.25 fold enrichment (6-mer frequency, TF over GST control) with ETV5; 1.05 fold enrichment (6-mer frequency, TF over GST control) in the experiment with HSF1. Besides, the binding signal is 1.42 fold enrichment (6-mer frequency, TF over GST control) in the experiment with SPIC; 1.29 fold enrichment (6-mer frequency, TF over GST control) in the experiment with ELF4; 1.42 fold enrichment (6-mer frequency, TF over GST control) with ELK4; 1.38 fold enrichment (6-mer frequency, TF over GST control) with ETV2; 1.09 fold enrichment (6-mer frequency, TF over GST control) with ELF3; 1.2 fold enrichment (6-mer frequency, TF over GST control) with ETV1.

(Values after publication PMC7862700, “An all-to-all approach to the identification of sequence-specific readers for epigenetic DNA modifications on cytosine”.)
